PubChem BioAssay (NCI)
Compounds without any hit were thinned out: in the full panel of roughly 83,000, 20% have a hit.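 Negative percent growth values reflect cell death: -40 means 40% of the cells present at the start died, and -100 means all died.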 The source made the active and inactive calls. How the source made its calls: active means growth percent below 10; inactive means the rest.

How the values were obtained:
Test in all cases: NCI-60 one-dose screen, 48 h (100 = growth as untreated, 0 = no growth, -100 = all killed)
SR leukemia = settings: 10 µM unless noted
RPMI-8226 leukemia = settings: 10 µM unless noted
OVCAR-8 ovarian = settings: 10 µM unless noted
OVCAR-5 ovarian = settings: 10 µM unless noted
OVCAR-4 ovarian = settings: 10 µM unless noted
SK-OV-3 ovarian = settings: 10 µM unless noted
IGROV1 ovarian = settings: 10 µM unless noted
OVCAR-3 ovarian = settings: 10 µM unless noted
HS 578T breast = settings: 10 µM
NCI/ADR-RES ovarian = settings: 10 µM unless noted
T-47D breast = settings: 10 µM unless noted
BT-549 breast = settings: 10 µM unless noted
MDA-MB-435 melanoma = settings: 10 µM unless noted
SW-620 colon = settings: 10 µM unless noted
MCF7 breast = settings: 10 µM unless noted
HCT-116 colon = settings: 10 µM unless noted
HCC-2998 colon = settings: 10 µM
KM12 colon = settings: 10 µM unless noted

Measured: growth

COc1ccc2c(CCc3ccc(Cl)cc3)c3[n+](cc2c1OC)CCc1cc2c(cc1-3)OCO2
inactive: SR leukemia 33.8% | RPMI-8226 leukemia 20.7% | OVCAR-8 ovarian 51% | OVCAR-5 ovarian 86.2% | OVCAR-4 ovarian 24.4% | SK-OV-3 ovarian 75.2% | IGROV1 ovarian 40.8% | OVCAR-3 ovarian 44.2% | HS 578T breast 79.6% | NCI/ADR-RES ovarian 101% | T-47D breast 24.9% | BT-549 breast 18.5% | SW-620 colon 73.2% | MCF7 breast 60.4% | HCT-116 colon 36.5% | HCC-2998 colon 36.2% | KM12 colon 34.4%
active: MDA-MB-435 melanoma 1.77%

COc1ccc(-c2cnc(-c3ccc(Cl)cc3)[nH]2)cc1OC
inactive: SR leukemia 42.7% | RPMI-8226 leukemia 33.1% | OVCAR-8 ovarian 98.9% | OVCAR-5 ovarian 98.2% | OVCAR-4 ovarian 89.9% | SK-OV-3 ovarian 94.6% | IGROV1 ovarian 52.5% | OVCAR-3 ovarian 103% | HS 578T breast 93.5% | NCI/ADR-RES ovarian 106% | T-47D breast 84.7% | BT-549 breast 132% | MDA-MB-435 melanoma 128% | SW-620 colon 95.9% | MCF7 breast 93.9% | HCT-116 colon 98.6% | HCC-2998 colon 112% | KM12 colon 97.3%

Cc1nn(-c2nc3ccccc3[nH]2)c2c1C(c1ccc(OCc3ccc(F)cc3)cc1)CC(=O)N2 (configuration not stated)
inactive: SR leukemia 67.5% | RPMI-8226 leukemia 76.3% | OVCAR-8 ovarian 54% | OVCAR-5 ovarian 98.5% | OVCAR-4 ovarian 98.4% | SK-OV-3 ovarian 49.1% | IGROV1 ovarian 54.6% | OVCAR-3 ovarian 51% | HS 578T breast 39% | NCI/ADR-RES ovarian 65.9% | T-47D breast 71.3% | BT-549 breast 58.4% | MDA-MB-435 melanoma 44.7% | SW-620 colon 80.2% | MCF7 breast 81.4% | HCT-116 colon 73.4% | HCC-2998 colon 99.3% | KM12 colon 41.5%

CCOC(=O)C1=C(C)NC(=O)NC1c1cc(=O)oc2ccc(C)cc12 (configuration not stated)
inactive: SR leukemia 97.1% | RPMI-8226 leukemia 97.5% | OVCAR-8 ovarian 102% | OVCAR-5 ovarian 107% | OVCAR-4 ovarian 106% | SK-OV-3 ovarian 104% | IGROV1 ovarian 103% | OVCAR-3 ovarian 110% | HS 578T breast 109% | NCI/ADR-RES ovarian 102% | T-47D breast 94.5% | BT-549 breast 111% | MDA-MB-435 melanoma 117% | SW-620 colon 108% | MCF7 breast 91.3% | HCT-116 colon 100% | HCC-2998 colon 96.2% | KM12 colon 101%

CCN(CC)CCCC(C)Nc1cc(-c2ccc(C(F)(F)F)cc2)c(C#N)c2nc3ccccc3n12 (configuration not stated)
active: SR leukemia -17.4% | RPMI-8226 leukemia -19.9% | OVCAR-4 ovarian -27.9% | HS 578T breast -19.1% | T-47D breast -8.16% | BT-549 breast -10.7% | MDA-MB-435 melanoma -64.8% | HCT-116 colon 3.28%
inactive: OVCAR-8 ovarian 11.8% | OVCAR-5 ovarian 11.7% | SK-OV-3 ovarian 74.3% | IGROV1 ovarian 26.1% | OVCAR-3 ovarian 93.5% | NCI/ADR-RES ovarian 32.2% | SW-620 colon 12.2% | MCF7 breast 14.1% | HCC-2998 colon 16.6% | KM12 colon 36.5%

COc1cc(C(=O)NNC(=O)c2ccc(NC(=O)CCl)cc2)cc(OC)c1OC
inactive: SR leukemia 45.8% | RPMI-8226 leukemia 97.8% | OVCAR-8 ovarian 82.2% | OVCAR-5 ovarian 170% | OVCAR-4 ovarian 88.4% | SK-OV-3 ovarian 99.1% | IGROV1 ovarian 75.1% | OVCAR-3 ovarian 62.4% | HS 578T breast 90.5% | NCI/ADR-RES ovarian 102% | T-47D breast 64.3% | BT-549 breast 66.8% | MDA-MB-435 melanoma 92.5% | SW-620 colon 65.5% | MCF7 breast 61.8% | HCT-116 colon 44.5% | HCC-2998 colon 88.7% | KM12 colon 99.7%

COc1ccc2nc3cc(Cl)ccc3c(Nc3ccc(N(C)C)cc3)c2c1
active: SR leukemia 1.55%
inactive: RPMI-8226 leukemia 27.2% | OVCAR-8 ovarian 90.5% | OVCAR-5 ovarian 110% | OVCAR-4 ovarian 88.7% | SK-OV-3 ovarian 85.7% | IGROV1 ovarian 97% | OVCAR-3 ovarian 95.9% | HS 578T breast 109% | NCI/ADR-RES ovarian 87.1% | T-47D breast 86.3% | BT-549 breast 72.1% | MDA-MB-435 melanoma 99.9% | SW-620 colon 95.1% | MCF7 breast 83.5% | HCT-116 colon 96.9% | HCC-2998 colon 91.9% | KM12 colon 83.1%

COC[C@@H](C)n1c(C2CCOCC2)nc2c1C1C=C(OC)C(c3c(C)noc3C)=CC1N=C2 (some centres not stated)
inactive: SR leukemia 31.1% | RPMI-8226 leukemia 10.4% | OVCAR-8 ovarian 57.1% | OVCAR-5 ovarian 70.3% | OVCAR-4 ovarian 42.8% | SK-OV-3 ovarian 39.6% | IGROV1 ovarian 39.4% | OVCAR-3 ovarian 28.9% | HS 578T breast 35% | NCI/ADR-RES ovarian 43.4% | T-47D breast 44.6% | BT-549 breast 62.6% | MDA-MB-435 melanoma 41.6% | SW-620 colon 72.1% | MCF7 breast 15.5% | HCT-116 colon 53.4% | HCC-2998 colon 52.7% | KM12 colon 43%

N#Cc1c(-c2ccc(C(F)(F)F)cc2)c(F)c(NCCC2CCC(O)C2)n2c1nc1ccccc12 (configuration not stated)
active: SR leukemia 9.1%
inactive: RPMI-8226 leukemia 49.5% | OVCAR-8 ovarian 45.4% | OVCAR-5 ovarian 88.7% | OVCAR-4 ovarian 69.9% | SK-OV-3 ovarian 43.2% | IGROV1 ovarian 50.2% | OVCAR-3 ovarian 79.9% | HS 578T breast 86.8% | NCI/ADR-RES ovarian 37.9% | T-47D breast 67.9% | BT-549 breast 30.1% | MDA-MB-435 melanoma 84.1% | SW-620 colon 55.6% | MCF7 breast 46.2% | HCT-116 colon 30.7% | HCC-2998 colon 80.7% | KM12 colon 57.9%

COc1ccc(Cc2cc(-c3ccccc3C)n[nH]c2=O)cc1
inactive: SR leukemia 103% | RPMI-8226 leukemia 39.9% | OVCAR-8 ovarian 99.9% | OVCAR-5 ovarian 101% | OVCAR-4 ovarian 92.5% | SK-OV-3 ovarian 102% | IGROV1 ovarian 53.7% | OVCAR-3 ovarian 96.4% | HS 578T breast 90.9% | NCI/ADR-RES ovarian 105% | T-47D breast 94.4% | BT-549 breast 132% | MDA-MB-435 melanoma 117% | SW-620 colon 103% | MCF7 breast 95.4% | HCT-116 colon 98% | HCC-2998 colon 110% | KM12 colon 97.9%

O=C1/C(=C\c2cccc(OCCCCCOc3ccc(Cl)cc3)c2)N=C2SCCCN12
inactive: SR leukemia 92.1% | RPMI-8226 leukemia 40.9% | OVCAR-8 ovarian 53% | OVCAR-5 ovarian 85.3% | OVCAR-4 ovarian 31.3% | SK-OV-3 ovarian 93.8% | IGROV1 ovarian 86.9% | OVCAR-3 ovarian 59.3% | HS 578T breast 87% | NCI/ADR-RES ovarian 45.4% | T-47D breast 26.4% | BT-549 breast 57.4% | MDA-MB-435 melanoma 46.1% | SW-620 colon 86.2% | MCF7 breast 68.5% | HCT-116 colon 52.7% | HCC-2998 colon 71% | KM12 colon 48.2%

CC(=O)CC1CCCC1c1ccc2ccccc2c1 (configuration not stated)
inactive: SR leukemia 104% | RPMI-8226 leukemia 103% | OVCAR-8 ovarian 100% | OVCAR-5 ovarian 97.2% | OVCAR-4 ovarian 112% | SK-OV-3 ovarian 101% | IGROV1 ovarian 101% | OVCAR-3 ovarian 105% | HS 578T breast 100% | NCI/ADR-RES ovarian 102% | T-47D breast 90% | BT-549 breast 109% | MDA-MB-435 melanoma 111% | SW-620 colon 106% | MCF7 breast 95.9% | HCC-2998 colon 86.8% | KM12 colon 106%

[2H]C1([2H])[C@H](C)O[C@H](C)C([2H])([2H])N1c1ccc(NC(=O)c2cccc(-c3ccc(OC(F)(F)F)cc3)c2C)cn1
inactive: SR leukemia 56.4% | RPMI-8226 leukemia 53.3% | OVCAR-8 ovarian 79.1% | OVCAR-5 ovarian 100% | OVCAR-4 ovarian 65.8% | SK-OV-3 ovarian 63.2% | IGROV1 ovarian 65.2% | OVCAR-3 ovarian 84.6% | HS 578T breast 88.2% | NCI/ADR-RES ovarian 58.4% | T-47D breast 41.7% | BT-549 breast 63.9% | MDA-MB-435 melanoma 73.4% | SW-620 colon 90% | MCF7 breast 66.8% | HCT-116 colon 56.9% | HCC-2998 colon 82.4% | KM12 colon 73.2%

COC(=O)CC[C@@H](C)[C@H]1CC[C@H]2C3CC[C@@H]4C[C@@H]5CC[C@]4(C)[C@@]3(O5)[C@H](Br)[C@@H](Br)[C@]12C (some centres not stated)
inactive: SR leukemia 82.6% | RPMI-8226 leukemia 88.5% | OVCAR-8 ovarian 97.8% | OVCAR-5 ovarian 102% | OVCAR-4 ovarian 85.5% | SK-OV-3 ovarian 80.2% | IGROV1 ovarian 103% | OVCAR-3 ovarian 101% | HS 578T breast 112% | NCI/ADR-RES ovarian 103% | T-47D breast 73.7% | BT-549 breast 102% | MDA-MB-435 melanoma 93.8% | SW-620 colon 102% | MCF7 breast 87.7% | HCT-116 colon 74.2% | HCC-2998 colon 94.8% | KM12 colon 99.8%

Cc1cc(NCC(=O)Nc2ccc(-c3nc4ccccc4s3)cc2)no1
inactive: SR leukemia 69.9% | RPMI-8226 leukemia 98.4% | OVCAR-8 ovarian 96.4% | OVCAR-5 ovarian 119% | OVCAR-4 ovarian 111% | SK-OV-3 ovarian 120% | IGROV1 ovarian 88.5% | OVCAR-3 ovarian 99.3% | HS 578T breast 101% | NCI/ADR-RES ovarian 103% | T-47D breast 80.3% | BT-549 breast 94.7% | MDA-MB-435 melanoma 104% | SW-620 colon 113% | MCF7 breast 35.9% | HCT-116 colon 90.7% | HCC-2998 colon 99.2% | KM12 colon 102%

CNC(=O)c1cnc(C)nc1-c1cc(C(C)(C)C)c(O)c(C(C)(C)C)c1
inactive: SR leukemia 85% | RPMI-8226 leukemia 77.8% | OVCAR-8 ovarian 105% | OVCAR-5 ovarian 102% | OVCAR-4 ovarian 89.7% | SK-OV-3 ovarian 97.5% | IGROV1 ovarian 103% | OVCAR-3 ovarian 116% | HS 578T breast 106% | NCI/ADR-RES ovarian 110% | T-47D breast 99.3% | BT-549 breast 101% | MDA-MB-435 melanoma 98.5% | SW-620 colon 112% | MCF7 breast 93.4% | HCT-116 colon 96.3% | HCC-2998 colon 127% | KM12 colon 96.4%
